Measurements as given in PubChem BioAssay AID504334 (NMMLSC, 2011).

Assay: yeast AGP1-GFP fluorescence change, single-dose confirmation – cell-based, flow cytometry, S. cerevisiae, cherry pick set 3 (AID 504334);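 further: median GFP fluorescence per well by flow cytometry over the all cells gate; ratio of sample to mean DMSO control signal so DMSO = 100% not 0%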
Conditions: S. cerevisiae AGP1-GFP strain, 3 h, at 10 µM, active compounds read high;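 active means response relative to DMSO over 150%; inconclusive means yeast strain with under 70 recorded events; inactive means the rest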

Percent response vs DMSO, inactive:
COC(=O)COc1c(Cl)cc(Cl)c2ccc(C)nc12 105%
CC(=O)Nn1cnc2c(c1=O)C1(CCCC1)Cc1ccccc1-2 99.1%
COc1ccc(OC)c2c(C)cc(C)nc12 97.1%
O=C(/C=C/Nc1cccc(O)c1)c1ccccc1 102%
CC(=O)C(CC(=O)N1CCCC1)C(=O)Nc1ccc(Cl)cc1 (stereo unspecified) 100%
O=C(O)CCCCCNc1ncnc2ccc(Br)cc12 101%
COc1cc(=O)n(C)c2c(O)cccc12 98.1%
CNc1nc(C)c([N+](=O)[O-])c(Nc2ccc(OC)cc2)n1 99.4%
COc1cccc(N/C=C/C(=O)c2ccc(C)cc2)c1 99.8%
O=C(N/N=C/c1ccccc1)c1cccc2ccccc12 101%
CN1CCN(C(=O)c2cc(COc3ccc(F)cc3Cl)on2)CC1c1ccccc1 (stereo unspecified) 101%
Oc1ccc(F)c2cccnc12 102%
COc1ccc(Nc2nc(NN)nc(C)c2[N+](=O)[O-])cc1 94.1%
COCCNc1nc(N)c([N+](=O)[O-])c(Nc2ccc(F)cc2)n1 101%
COc1cccc(N/C=C/C(=O)c2ccc(Cl)cc2)c1 93.8%
Cc1cc(C)c2ccc(N)nc2c1O 101%
COc1cccc(N/C(C)=C/C(=O)c2ccc(Br)cc2)c1 101%
O=C(O)c1ccc2cccc(O)c2n1 103%
Cc1nc2c(O)cccc2cc1CO 99.1%
O=C(Nc1cccc(Cl)c1)ON=C1c2ccccc2-c2ccccc21 99.1%
Nc1nc(NCCOCCO)nc(Nc2cccc(F)c2)c1[N+](=O)[O-] 98.1%
